From PubChem BioAssay (NCI) come the findings set out here.

Values joined by “and” are separate entries in the source; they are usually repeats but may differ in a detail not shown here. Identical values can stand only once. The panel holds about 83,000 compounds, 20% with a hit somewhere; the sample as a whole holds those more often.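 Each cell line was grown in a 96-well plate and treated with one concentration of compound for 48 hours. Values below 10 were considered active.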 Values without a mark were called inactive. Active and inactive are the calls of the source.

This test concerns MDA-MB-468 breast. As to the kind of experiment: NCI-60 one-dose screen, 48 h (100 = growth as untreated, 0 = no growth, -100 = all killed). Particulars: 10 µM unless noted.
With `COc1cc2cc3cc4cc(OC)c(OC)cc4c(C)[n+]3cc2cc1OC` (tested in a mixture with another compound), the growth is 44%. For the compound `CC(/C=N/NC(=O)c1cc(-c2ccco2)[nH]n1)=C\c1ccccc1`, the growth is 117%.

In the case of `Cc1cc(Nc2cccc(C(F)(F)F)c2)n2c(nc3ccccc32)c1C#N`, the growth was -4.87% (active). With `Cn1c(=O)c2c(nc(NC3=NS(=O)(=O)c4ccccc43)n2CC(=O)N2CCc3ccccc32)n(C)c1=O` the figure was 102%; with `O=S(=O)(NCCNc1nccc(-c2c(-c3cccc(F)c3)nc3sccn23)n1)c1ccc(Br)cc1`, 78.3%. Regarding `Oc1cccc(Nc2nccc(-c3ccc4ccccc4c3)n2)c1`, the growth was 15.6%. As for `CN(C)[C@@H]1C(=O)C(C(N)=O)=C(O)[C@@]2(O)C(=O)C3=C(O)c4c(O)cc(CN5CCc6ccccc6C5)c(Cl)c4C[C@H]3C[C@@H]12`, the figure is -46.8% (active). As to `CNC(=O)c1cc(Oc2ccc3nc(NC(=O)c4cc(C(F)(F)F)cc(C(F)(F)F)c4)sc3c2)ccn1`, the growth is 23%. As for `O/N=C/c1cccs1`, the figure is 106%.

On to `COc1cc2nc(N3CCCC3)nc(Nc3ccccc3)c2cc1OC`, for which the growth was -38.2% (active). With `N#C/C(=C\c1c(-c2ccccc2)[nH]c2ccccc12)S(=O)(=O)c1ccccc1` the figure was 20.5%; with `COc1ccc(-c2cc(-c3ccc(Nc4nc(Nc5ccccc5)nc(Nc5ccc(Cl)cc5)n4)cc3)nc(N)c2C#N)cc1`, -31.1% (active). With `O=S(=O)(Nc1ccc(-c2nc(-c3cccc(OCCN4CCOCC4)c3)c(-c3ccnc(Br)c3)[nH]2)cc1)c1ccccc1` the figure was 1.46% (active); with `O=C1/C=C/[C@@H](O)[C@@H]2C[C@@H](O)C[C@H]2/C=C/CCC[C@H](CCc2ccc3ncccc3c2)O1`, -5.95% (active); with `C[C@@H]1COCCN1c1cc(C2([S@](C)(=N)=O)CC2)nc(-c2ccnc3[nH]ccc23)n1`, 28.3%. For `O=C1CCC/C=C\C[C@H]2C=C(Cl)C(=O)/C2=C/C[C@H](CCCCC(F)(F)F)OC(=O)CCC/C=C\C[C@H]2C=C(Cl)C(=O)/C2=C/C[C@H](CCCCC(F)(F)F)O1`, the growth was -72.2% [7.5 µM] (active). Regarding `CCCCn1cnc2c(Sc3c([N+](=O)[O-])ncn3C)nc(N)nc21`, the growth is 96.9%. With `C=C1CC[C@@H](C(=O)OC)Cc2nc(C)ccc21`, the growth is 106%.

Regarding `CC(=O)O[C@H]1CC[C@]2(C)[C@H]3CC=C4[C@@H]5[C@H](C)[C@@H](C)CC[C@]5(C(=O)NCCNCCNCCN)CC[C@@]4(C)[C@]3(C)CC[C@H]2C1(C)C`, the growth was 69.2%. As for `N#Cc1c(-c2ccc(Cl)cc2)nc(N=Nc2c(O)[nH]c3ccc(Cl)cc23)nc1N1CCOCC1`, the figure is 90.8%. As for `COc1ccc(-c2cc(-c3cc4ccccc4oc3=O)n(-c3ccccc3)n2)cc1`, the growth is 87.3%. With `Brc1cccc(-n2ncc3c(Nc4ccc(-c5nnc(-c6ccccc6)o5)cc4)ncnc32)c1` the figure was 101%; with `Cc1cc(O)c(=O)cc2c1C[C@H]1CC(C)(C)/C=C/C[C@]3(C)Oc4cc(=O)c(O)cc(C)c4C[C@H]3C[C@H](O)[C@@]1(C)O2`, -16.7% (active) and -22.9% (active); with `CCCCS(=O)(=O)Oc1ccc(-c2nc(C)c(C(=O)OCC)s2)cc1C=O`, 52.1%.

Consider `COc1cccc(C2C3=C(COC3=O)N(CCO)c3cc4c(cc32)OCO4)c1` (configuration not stated), for which the growth was -36.3% (active). For `Cc1ccc(/C=C/C(=O)c2ccc(NC(=O)CSc3nc4c([nH]3)c(=O)n(C)c(=O)n4C)cc2)c(C)c1`, the growth was 34.1%.

With `Fc1cccc(CNc2c3ccccc3nc3ccccc23)c1`, the growth was 0.607% (active).
